# Data published in PubChem BioAssay.
# A number with no mark means an inactive call. The source made the active and inactive calls. Rule as the data show it, unless noted: active = inhibition above about 30%; inactive = the rest.
# How the values were obtained:
# [1] = target: Nuclear receptor coactivator 3 (Homo sapiens) (UniProt Q9Y6Q9); assay: NCOA3 GAL4-fusion reporter inhibition – cell-based, luminescence, quadruplicate, confirmation (AID 588792;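 active = mean inhibition over 43.08%, the solvent-only control mean plus 3 SD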;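 also: 0% = DMSO treated cells and 100% = gossypol at 36 µM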); settings: HEK293 GAL4-SRC3 luciferase reporter, at 3.6 µM, hits give high values
# Sequence of Nuclear receptor coactivator 3 (Homo sapiens) (Q9Y6Q9 whole entry, looked up, the tested form may be a part): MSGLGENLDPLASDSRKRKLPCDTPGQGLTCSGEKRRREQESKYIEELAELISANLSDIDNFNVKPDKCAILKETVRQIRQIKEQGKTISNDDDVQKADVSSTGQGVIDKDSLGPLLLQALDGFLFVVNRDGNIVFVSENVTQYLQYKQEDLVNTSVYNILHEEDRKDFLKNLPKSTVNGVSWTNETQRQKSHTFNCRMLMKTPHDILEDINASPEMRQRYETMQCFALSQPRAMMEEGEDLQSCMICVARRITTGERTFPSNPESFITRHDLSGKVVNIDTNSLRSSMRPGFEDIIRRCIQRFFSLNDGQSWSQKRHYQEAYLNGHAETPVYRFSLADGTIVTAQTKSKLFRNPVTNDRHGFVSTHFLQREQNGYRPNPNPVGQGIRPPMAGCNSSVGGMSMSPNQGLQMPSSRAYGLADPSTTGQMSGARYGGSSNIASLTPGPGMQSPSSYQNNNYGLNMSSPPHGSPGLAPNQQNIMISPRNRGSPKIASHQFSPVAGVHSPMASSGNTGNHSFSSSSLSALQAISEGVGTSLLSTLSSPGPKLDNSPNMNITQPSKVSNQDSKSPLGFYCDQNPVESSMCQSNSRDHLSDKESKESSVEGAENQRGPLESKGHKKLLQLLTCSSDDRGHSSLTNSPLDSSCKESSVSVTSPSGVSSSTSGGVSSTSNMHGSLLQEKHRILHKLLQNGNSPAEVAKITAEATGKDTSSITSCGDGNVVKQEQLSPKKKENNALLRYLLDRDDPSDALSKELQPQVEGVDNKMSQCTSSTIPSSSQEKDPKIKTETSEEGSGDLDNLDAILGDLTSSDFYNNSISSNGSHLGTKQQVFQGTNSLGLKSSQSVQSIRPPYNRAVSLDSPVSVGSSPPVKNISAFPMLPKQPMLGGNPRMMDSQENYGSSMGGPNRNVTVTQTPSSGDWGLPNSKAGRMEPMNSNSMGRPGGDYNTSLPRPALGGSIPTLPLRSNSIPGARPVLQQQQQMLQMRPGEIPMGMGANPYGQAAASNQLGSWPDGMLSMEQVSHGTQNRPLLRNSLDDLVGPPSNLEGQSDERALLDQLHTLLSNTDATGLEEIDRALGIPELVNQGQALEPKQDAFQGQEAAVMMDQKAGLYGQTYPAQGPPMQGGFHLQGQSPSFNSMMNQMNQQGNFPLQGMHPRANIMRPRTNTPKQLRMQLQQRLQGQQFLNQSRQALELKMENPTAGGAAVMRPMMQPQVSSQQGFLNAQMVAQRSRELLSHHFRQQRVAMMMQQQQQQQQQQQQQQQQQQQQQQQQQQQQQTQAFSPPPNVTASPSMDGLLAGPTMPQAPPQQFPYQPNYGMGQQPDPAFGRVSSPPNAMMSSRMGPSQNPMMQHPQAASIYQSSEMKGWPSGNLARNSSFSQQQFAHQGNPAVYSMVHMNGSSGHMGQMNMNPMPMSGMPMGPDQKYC
# [2] = test system: transactivating tegument protein VP16 (Human herpesvirus 1), Gal4-VP16 luciferase reporter; assay: repression of VP16-driven luciferase reporter – cell-based, luminescence, high throughput, counter-screen for SRC3 inhibitor project (AID 588794); settings: mammalian cells, at 3.6 µM, hits give high values
Compound,inhibition [1],inhibition [2]
COc1ccc2c(c1)CCc1cnc(N)nc1-2,20%,10.4%
CC(=O)Nc1ccc(NC(=O)c2ccc(N(Cc3ccccc3C)S(C)(=O)=O)cc2)cc1,-0.29%,-7.31%
COc1ccccc1OCC(=O)NNC(=O)C1CCN(c2ncnc3sc(C)c(C)c23)CC1,3.67%,0.76%
CCOC(=O)c1cnc(SC2CC(=O)N(c3cccc(OC)c3)C2=O)nc1N (configuration not stated),9.15%,6.73%
CCOC(=O)N1CCC2(CC1)C(C#N)=C(N)Oc1n[nH]c(CSc3ccc(C)cc3)c12,2.57%,-6.53%
Cc1cccc(C)c1-n1c(C)cc(/C=N\NC(=O)CC(=O)NC2CCCCC2)c1C,-17.4%,-15.1%
OCC(O)C(O)C(O)C(O)C1NCCS1 (configuration not stated),-6.42%,-4.51%
CCC(=O)N1CCN(c2ccnc3cc(Cl)ccc23)CC1,29.1%,9.02%
CC1(C)C2CCC(C2)C1C/C=N/NC(N)=S (configuration not stated),17.5%,13.4%
Cn1nc(C(F)(F)F)c(-c2ccc(Br)cc2)c1NC(=O)c1ccco1,7.4%,-1.15%
CC1CCCC=CC2CC(OC(=O)CN(C)C)CC2C(O)C=CC(=O)O1 (configuration not stated),65.1% (active),71.2% (active)
Cn1c(SCC(=O)Nc2ccc(Cl)cc2)nc(O)cc1=O,-1.75%,-9.43%
COc1ccc(NC(=O)C2CCN(S(=O)(=O)c3ccc4c(c3)CC(C)N4C(C)=O)CC2)cc1OC (configuration not stated),9.24%,5.82%
O=C(Nc1ncc(Cc2ccc(C(F)(F)F)cc2)s1)c1ccc(-c2cccc([N+](=O)[O-])c2)o1,0.3%,44.4% (active)
O=C(NNc1ccccc1)c1ccc(Cl)c(Cl)c1,19.8%,58.7% (active)
CCCCC(=O)NC(=S)Nc1cccc(Cl)c1N1CCCCC1,1.21%,-6.23%
c1csc(Cc2nn3c(-c4ccncc4)nnc3s2)c1,29.8%,20.8%
COc1ccc(C(CC(=O)O)NC(=O)OC(C)(C)C)cc1 (configuration not stated),4.59%,3.31%
Cc1ccc(S(=O)(=O)NC(=O)c2cc(C)n(-c3ccccc3)c2C)cc1,-1.88%,-1.79%
Cc1ccc2c(c1)/C(=C/c1ccc(F)cc1)C(=O)N2,7.93%,-3.06%
C=CC[C@@H](CC(=O)N(CCO)Cc1ccccc1)C(=O)N[C@@H](C)COC(=O)[C@@H](CC=C)Cc1ccc(F)cc1,5.89%,-1.92%
COc1ccccc1N1CCN(C(=O)CSc2nnc3n2C(C)(C)Cc2ccccc2-3)CC1,-10.1%,27.2%
COc1ccc(C)cc1NC(=O)c1nnn(Cc2cccc(F)c2)c1N,22.3%,26.1%
Cc1cc(NC2CCCCC2)nc(NCc2ccccc2)n1,18.8%,28.1%

Compound,inhibition [1],inhibition [2]
CCOc1ccc(N2C(=O)/C(=C/c3cc(OC)c(OC)c(OC)c3)N(CC(=O)OC)C2=S)cc1,18.9%,12.7%
COC(=O)c1ccc2c(c1)C(C)(C)C(/C=C/c1ccc(O)cc1)=[N+]2C,66.6% (active),52.8% (active)
Cn1c(N)c(C(=O)COC(=O)C2CC(=O)N(Cc3ccccc3)C2)c(=O)n(C)c1=O (configuration not stated),-0.18%,-2.93%
O=C(c1ccc(S(=O)(=O)Cc2cc(F)ccc2F)c([N+](=O)[O-])c1)N1CCCCC1,-2.8%,-0.48%
CC(Oc1ccc(Cl)cc1)C(=O)NCCN1C(=O)S/C(=C\c2cccnc2)C1=O (configuration not stated),4.29%,-2.64%
COc1ccc(C(=O)Nc2c(-c3cccs3)c(=O)c3ccccc3n2C)cc1,-10.2%,7.07%
COc1ccc(OCCOCC(O)CN2CCOCC2)cc1 (configuration not stated),-13.2%,-8.92%
CC[C@H](C)Cc1cn([C@@H](CCCCNC(=O)OC(C)(C)C)C(=O)NCCCCCCCCCCC(=O)N2CCN(C(=O)OC(C)(C)C)CC2)nn1,17.9%,22.5%
CCOC(=O)c1c(C)[nH]c2c1-c1ccccc1C(=O)C2=O,95.1% (active),91.5% (active)
CC(C)c1nc(Cl)c(C#N)c2c1CCCC2,26%,37% (active)
O=C(NC1CCCC1)c1cc(COc2ccc3ncccc3c2)on1,19.7%,43.3% (active)
COc1ccc(-c2ncncc2-c2ccc(Cl)cc2)c(O)c1,25.1%,22.8%
COc1ccc(C(C)=O)cc1CSc1nnc(Nc2ccccc2)s1,9.88%,19.3%
Cc1cccc(Nc2nc(-c3c(C)nc4ccccn34)cs2)c1,19.1%,24.4%
O=[N+]([O-])c1ccc(S(=O)(=O)CC2CSc3nc4ccccc4n32)cc1 (configuration not stated),15.6%,18.6%
COc1ccc(-n2nc(C(=O)NCC(=O)NCC3COc4ccccc4O3)c3ccccc3c2=O)cc1OC (configuration not stated),-4.76%,-7.63%
CCn1cc(C(=O)NCc2ccccn2)c(=O)c2cc(F)c(N3CCN(C)CC3)cc21,-0.49%,3.18%
Cc1ccc(N/C(N)=N/c2nc(C)cc(C)n2)cc1,-9.39%,-6.71%
Cc1ncoc1C(=O)NC1CCCc2c1cnn2-c1ccc(C(C)(C)C)cc1 (configuration not stated),-0.26%,41.8% (active)
CN(C)CCCOc1ccc2c(c1)Sc1ccccc1CC2=O,-10.4%,-4.19%
CCc1nc2ccccc2c(=O)n1NCCc1ccccc1,-4.18%,2.67%
COc1ccc(NC(=O)N(C)C[C@H]2Oc3c(NC(=O)Nc4ccc(C(F)(F)F)cc4)cccc3C(=O)N([C@H](C)CO)C[C@@H]2C)cc1,10.2%,-6.34%
Brc1ccc2ncc3ccccc3c2c1,40.2%,19.1%
CCOc1ccc(S(=O)(=O)N2CCN(C(=O)COc3ccc(Br)cc3)CC2)cc1,14.4%,14.7%

Compound,inhibition [1],inhibition [2]
COc1ccc2nc(C)cc(SCC(=O)N/N=C/c3ccc(O)cc3O)c2c1,24.1%,18.7%
COc1cc2c(C#N)c(N3CCOCC3)nc(N)c2c(N)n1,-5.11%,0.07%
COc1ccc(C(=O)Nc2nc(-c3ccccn3)cs2)cc1S(=O)(=O)N1CCOCC1,18.3%,-11.1%
Cc1ccc(S(=O)(=O)NCc2ccc(C(=O)N3CCN(c4ccc([N+](=O)[O-])cc4)CC3)cc2)cc1,17%,36.9% (active)
Cc1cccc(Nc2nc(N)c([N+](=O)[O-])c(N3CC(C)CC(C)C3)n2)c1 (configuration not stated),3.08%,15.7%
O=C(Nc1sc2c(c1C(=O)O)CCCC2)c1ccc(F)cc1,0.98%,27.5%
CN1CCN(Cc2cc(COCc3ccccc3)c3cccnc3c2O)CC1,20.5%,31% (active)
Cc1ccc(C(=O)N(Cc2cccs2)C2CCS(=O)(=O)C2)cc1 (configuration not stated),-5.57%,0.26%
CC(C)(CC(=O)O)CC(=O)Nc1cc(C(F)(F)F)cc(C(F)(F)F)c1,6.02%,-7.34%
Cc1cc(C)n(CCC(=O)N/N=C/c2ccccc2O)n1,18%,4.14%
CCCCCCCOC(=O)C[N+](C)(C)CCOC1CC2CCC1(C)C2(C)C (configuration not stated),-17.6%,9.62%
CC(C)OP(=O)(OC(C)C)/C(C=O)=N\Nc1ccc([N+](=O)[O-])cc1,7.9%,2.13%
COC(=O)c1sc(NC(=O)c2cc(-c3ccccc3)nc3ccccc23)c(C#N)c1C,5.32%,38.6% (active)
COc1cc(C=CC(=O)c2ccccc2)cc(OC)c1OC,28.4%,30.1% (active)
COC(=O)Cc1[nH]n(-c2nc3ccccc3s2)c(=O)c1C(C)=Nc1ccc(C)cc1,90.5% (active),87.1% (active)
Cc1noc(C)c1COC(=O)c1cc(F)c(F)cc1Cl,2.84%,1.74%
COc1cccc(/C=C/C(=O)OCC(=O)N2CCCC2)c1OC,-12.6%,-16%
Cc1[nH]nc(-c2ccc(O)cc2O)c1Oc1ccccc1,3.77%,10.3%
CCOC(=O)c1c(-c2ccccc2)nnn1-c1nc(OCC)nc(N2CCCCC2)n1,-15.5%,0.51%
COc1ccc(CCNC(=O)C(C)n2nc(C)c3c(C)n(-c4ccc(C)cc4)nc3c2=O)c(OC)c1 (configuration not stated),7.11%,30.4% (active)
Cc1cccn2c(CNCC3(c4ccccc4)CCCC3)c(C(=O)N3CCOCC3)nc12,7.17%,6.26%
Cc1ccc(-n2c(-c3ccccc3)c[n+]3c2CCC3)cc1,14.4%,30.6% (active)
COc1ccccc1C(CNc1ccc(S(=O)(=O)N2CCCC2)cc1[N+](=O)[O-])N(C)C (configuration not stated),23.9%,24.9%
